Experimental data from paper PMC4336329 (PLoS ONE, 2015).
Screen size: about 310,000 compounds; about 14,000 (4.5%) showed an effect of 50% or more. Effects have a minus sign here. This is one part of a sample in which strong results are shown more often than they occur.

Molecular target: human ether-à-go-go-related gene (hERG) potassium channel (human, UniProt Q12809)
Assay: primary screen, population patch clamp on CHO cells stably expressing hERG; higher = less effect of the substance
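Also: peak tail current of the secondary pulse compared with the same well before compound.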

Chain of human ether-à-go-go-related gene (hERG) potassium channel (Q12809 whole entry, looked up): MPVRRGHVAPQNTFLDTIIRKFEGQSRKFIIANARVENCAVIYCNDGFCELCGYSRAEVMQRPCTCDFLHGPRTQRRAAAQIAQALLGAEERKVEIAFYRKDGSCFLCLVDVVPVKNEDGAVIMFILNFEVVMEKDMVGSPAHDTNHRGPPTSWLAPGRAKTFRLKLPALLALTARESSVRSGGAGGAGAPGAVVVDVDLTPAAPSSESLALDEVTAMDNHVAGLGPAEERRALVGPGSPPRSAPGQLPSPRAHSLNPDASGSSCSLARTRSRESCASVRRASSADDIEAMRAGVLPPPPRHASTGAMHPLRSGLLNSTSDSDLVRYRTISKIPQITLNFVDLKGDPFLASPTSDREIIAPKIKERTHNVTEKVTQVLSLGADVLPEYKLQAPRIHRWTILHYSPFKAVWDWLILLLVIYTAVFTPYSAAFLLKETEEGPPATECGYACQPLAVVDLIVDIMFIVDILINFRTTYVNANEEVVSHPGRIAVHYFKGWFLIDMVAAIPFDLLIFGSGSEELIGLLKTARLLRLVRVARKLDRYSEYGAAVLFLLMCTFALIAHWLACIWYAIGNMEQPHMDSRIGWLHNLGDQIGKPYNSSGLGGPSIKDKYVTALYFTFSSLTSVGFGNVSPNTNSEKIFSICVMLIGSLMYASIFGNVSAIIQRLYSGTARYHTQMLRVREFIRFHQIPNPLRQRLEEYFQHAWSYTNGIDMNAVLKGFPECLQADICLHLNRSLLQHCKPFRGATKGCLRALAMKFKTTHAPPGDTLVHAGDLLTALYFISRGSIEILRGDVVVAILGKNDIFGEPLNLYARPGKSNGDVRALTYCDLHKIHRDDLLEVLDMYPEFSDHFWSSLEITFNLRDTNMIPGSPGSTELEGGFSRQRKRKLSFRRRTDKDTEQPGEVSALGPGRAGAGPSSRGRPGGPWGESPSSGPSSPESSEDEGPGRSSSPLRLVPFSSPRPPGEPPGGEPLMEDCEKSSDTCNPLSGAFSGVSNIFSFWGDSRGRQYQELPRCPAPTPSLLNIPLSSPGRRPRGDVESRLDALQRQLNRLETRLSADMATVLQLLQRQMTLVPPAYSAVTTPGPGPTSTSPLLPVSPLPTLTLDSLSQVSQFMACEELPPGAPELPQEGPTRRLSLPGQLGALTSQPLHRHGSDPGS

Row | Compound | hERG current change (%, negative = inhibition) at 10uM [%]
1 | O=C(NCc1ccc(F)cc1)C1CCCN(C(=O)Nc2ccccc2)C1 (centres unmarked) | -38.5
2 | Cc1ccc(SCCN2CCN(CCc3ccccc3)CCC2=O)cc1 | -69.6
3 | Cc1ccc2nc(NC(=O)C3CCN(S(=O)(=O)c4cnc[nH]4)CC3)sc2c1 | 6.57
4 | Cc1nn(Cc2ccc(Cl)cc2)c(C)c1NC(=O)Cn1nc([N+](=O)[O-])c(Cl)c1C | 2.42
5 | Cc1c(C)n2c(SCC(=O)N3CCC(C)CC3)nnc2[nH]c1=O | 15.3
6 | Cc1cc(C)n(C(=O)Cn2nc(C)c(Br)c2C)n1 | 14
7 | CC(=O)Nc1ccc(NC(=O)C(C)OC(=O)CNC(=O)c2sc3ccccc3c2Cl)cc1 (centres unmarked) | 18.6
8 | CCOC(=O)c1cnc2ccc(OCC)cc2c1N1CCN(c2ccccc2)CC1 | 13.9
9 | Cc1ccc(CN2CCN(Cc3cnc(N4CCOCC4)s3)CC2CCO)cc1 (centres unmarked) | -46.7
10 | COC(=O)c1ccccc1C(=O)N1CCOCCN(C(=O)c2ccccc2C(=O)OC)CCOCC1 | 0.0748
11 | COc1cc2c(cc1OC)CN(CC(=O)Nc1ccc(C)cc1)CC2 | -16.4
12 | O=C(NCc1ccccc1CN1CCCC1)c1ccc(OCc2cscn2)cc1 | -30
13 | CCSc1ccccc1C(=O)N1CCN(c2ccccc2F)CC1 | 17.6
14 | CCc1ccc(S(=O)(=O)NCCc2cn3ccc(C)cc3n2)s1 | -54.2
15 | Cc1nn(-c2ccccc2)c2c1C1(C(=O)N(C(C)C)c3ccccc31)C(C#N)=C(N)O2 (centres unmarked) | -1.88
16 | O=C(CCN1CCN(c2ccccc2)CC1)Nc1ccccc1F | 8.14
17 | O=Cc1ccc(-n2nncc2-c2ccc([N+](=O)[O-])cc2)cc1 | -67.3
18 | COC(=O)C1=C(CN2CCN(C)CC2)NC(=O)NC1c1cc(C)ccc1C (centres unmarked) | -41
19 | COc1ccc(N2CC(C(=O)Nc3c4c(nn3-c3ccc(OC)cc3)CS(=O)(=O)C4)CC2=O)cc1 (centres unmarked) | 21.4

Row | Compound | hERG current change (%, negative = inhibition) at 10uM [%]
20 | O=C(CSc1nnc(-c2cccnc2)n1Cc1ccco1)c1ccccc1 | -10.3
21 | Cc1cc(C(=O)NCCC2=CCCCC2)c(C)o1 | 7.75
22 | Cc1c(NC(=O)CN(c2ccc(F)cc2)S(=O)(=O)c2ccccc2)c(=O)n(-c2ccccc2)n1C | -0.664
23 | O=C(NCCOc1ccccc1F)c1cc([N+](=O)[O-])ccc1N1CCOCC1 | -45.1
24 | O=C(c1ccco1)N1CCCC(c2nc3c(nnn3Cc3ccccc3)c(=O)[nH]2)C1 (centres unmarked) | -8.47
25 | O=C(NC(=S)Nc1ccc2[nH]c(=O)[nH]c2c1)c1ccccc1[N+](=O)[O-] | -8.83
26 | CCc1cc(C(c2ccncc2)N2CCN(C)CC2)c(NC(=O)c2ccccc2)s1 (centres unmarked) | -40.2
27 | CCN(CC)c1ncnc2sc(C(=O)N3CCN(c4ccccc4)CC3)c(C)c12 | -50.2
28 | CCS(=O)(=O)N1N=C(c2ccc(NS(C)(=O)=O)cc2)CC1c1ccccc1 (centres unmarked) | -62.1
29 | O=C(Nc1ccccc1Cl)OC1CCCCC1 | 22.7
30 | Clc1ccc(-c2noc(CN3CCOCC3)n2)cc1 | 4.83
31 | COc1ccc(CNC(=O)CSc2n[nH]c(N)n2)cc1 | 20.1
32 | NS(=O)(=O)c1ccc(CNC(=O)CSc2ccccc2)cc1 | 14.5
33 | c1coc(C2Nc3ccccc3C3OCCC23)c1 (centres unmarked) | 6.63
34 | CC(=O)N1CCc2cc(S(=O)(=O)NC(Cc3ccccc3)C(=O)NCCN3CCCCC3C)ccc21 (centres unmarked) | 5.72
35 | CCCC1(C(=O)OC)NC(c2ccc(OC)c(OC)c2)C2C(=O)N(c3ccc4c(c3)OCO4)C(=O)C21 (centres unmarked) | 16.7
36 | CCCCNCCOCCOc1ccccc1-c1ccccc1.O=C(O)C(=O)O | -50.1
37 | CCOCCCNCC(=O)Nc1ccc(OC(F)(F)F)cc1.Cl | -56.4
38 | COc1ccc(C)cc1S(=O)(=O)Nc1cc(Cl)ccc1Cl | 7.53

Row | Compound | hERG current change (%, negative = inhibition) at 10uM [%]
39 | CC(CCc1ccccc1)NC(=O)c1ccc(-n2cncn2)c([N+](=O)[O-])c1 (centres unmarked) | -70.9
40 | O=C(COc1ccccc1)c1cn(Cc2ccccc2)c2ccccc12 | 7.62
41 | COc1ccc(-n2cc3ccc([N+](=O)[O-])cc3n2)cc1 | 7.2
42 | CCOC(=O)c1cc2c(=O)n3ccccc3nc2n(Cc2ccco2)c1=NC(=O)c1cccnc1 | -37.4
43 | Cc1nn(C)c(Oc2cccc(Cl)c2)c1C(=O)Nc1ccc(F)cc1 | -15.3
44 | C#CCSc1nc(-c2ccccc2)cc(C(F)(F)F)c1C#N | 7.12
45 | C/C(Cl)=C\Cn1c(NCCc2ccccc2)nc2c1c(=O)n(C)c(=O)n2C | -9.3
46 | COc1ccc(CCn2c(=N)c(C(=O)NC3CCCC3)cc3c(=O)n4cccc(C)c4nc32)cc1 | -77.8
47 | Cc1csc(C2=C(O)CN(CCc3ccccc3)C2=N)n1 | 1.95
48 | Cc1cc(NC(=O)COc2ccccc2C)ccc1NC(=O)c1cccs1 | 0.541
49 | CC(=O)Cn1nnc(-c2ccc(C(F)(F)F)cc2)n1 | 6.1
50 | COc1ccc(C(=O)Nc2ccccc2N2CCOCC2)cc1S(=O)(=O)N1CCOCC1 | -17.8
51 | Cc1cnc(NC(=O)CCCNC(=O)c2ccc(Cl)cc2)s1 | 12.8
52 | COc1ccc(Nc2nnc(SCc3cn4c(C)cccc4n3)s2)cc1 | -52.2
53 | CC(=O)Nc1cccc(-c2nc3ccccc3[nH]2)c1 | 1.87
54 | CCn1c(CCn2ccnc2C)n[nH]c1=S | -1.48
55 | O=C(Cn1cc(C(=O)C2CCCCC2)c2ccccc21)NCC1CCCO1 (centres unmarked) | -14.8
56 | COc1ccc(C(=O)NCCN2CCCC2)cc1.Cl | 3.56
